Drawing on PubChem BioAssay (NCATS), this text covers Potency and activity change, negative = cytotoxicity for 15 compounds.

Molecules are shown by their SMILES. Records with an inconclusive call do not appear. Unmarked numbers belong to inactive results. Active and inactive are the calls of the source. Calls come from the whole dose curve; as a rule, active = well fitted cell-killing curve with a large enough effect; inconclusive = small, poorly fitted or top-dose-only effect, or effect the other way; inactive = flat fitted curve, though single readings scatter.

Holding throughout (experiment): Primary qHTS to identify gynecologic anti-cancer compounds using libraries of approved drugs and bioactive compounds (AID 1345084); note: nearly all actives have a fitted effect of over 55% in size
(In general: In qHTS, concentration-response curves come from the screen itself.)

One test relates to C33A. The conditions noted are these: Gynecologic cancer cell panel viability, ATPlite luminescence, 48 h; series mostly up to 57.5 µM. In short, it runs like this:
(§1)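 Cells, 1,000 per well, plated 16 h, then exposed 48 h at 37 C to compounds. Viability by ATPlite luminescence after 15 min at room temperature.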
For orientation: Cellular ATP, detected with luciferase, serves as a proxy for viable cell number.

A further test deals with CAOV3. The conditions noted are these: Gynecologic cancer cell panel viability, ATPlite luminescence, 48 h; series mostly up to 57.5 µM. In short, it runs like this: as §1
The test system of another test is CASKI. The conditions noted are these: Gynecologic cancer cell panel viability, ATPlite luminescence, 48 h; series mostly up to 57.5 µM. In short, it runs like this: as §1
The test system of a further test is Es-2. As to conditions: Gynecologic cancer cell panel viability, ATPlite luminescence, 48 h; series mostly up to 57.5 µM. In short, it runs like this: as §1
The subject of another test is HeLa. As to conditions: Gynecologic cancer cell panel viability, ATPlite luminescence, 48 h; series mostly up to 57.5 µM. The gist of the method: as §1
The subject of another test is Hek293T. As to conditions: Gynecologic cancer cell panel viability, ATPlite luminescence, 48 h, control line for the selectivity index; series mostly up to 57.5 µM. The gist of the method:
as §1

The subject of another test is JEG-3. The conditions noted are these: Gynecologic cancer cell panel viability, ATPlite luminescence, 48 h; series mostly up to 57.5 µM. In short, it runs like this:
as §1

A further test concerns OV90. The conditions noted are these: Gynecologic cancer cell panel viability, ATPlite luminescence, 48 h; series mostly up to 57.5 µM. In short, it runs like this: as §1
A further test concerns PA-1. As to conditions: Gynecologic cancer cell panel viability, ATPlite luminescence, 48 h; series mostly up to 57.5 µM. The gist of the method: as §1
A further test has as its system SKOV3. The conditions noted are these: Gynecologic cancer cell panel viability, ATPlite luminescence, 48 h; series mostly up to 57.5 µM. In short, it runs like this: as §1
In another test the test system is Tov-21-G. The conditions noted are these: Gynecologic cancer cell panel viability, ATPlite luminescence, 48 h; series mostly up to 57.5 µM. In short, it runs like this:
as §1

In a further test the test system is Tov112D. As to conditions: Gynecologic cancer cell panel viability, ATPlite luminescence, 48 h; series mostly up to 57.5 µM. In short, it runs like this: as §1
% is set by controls: 0 for no effect and ±100 for the full control effect; potency is the fitted concentration of half-maximal effect.

As to `CC1(C)C[C@H](O)C[C@@]2(C)OC(=O)C=C12`, the Potency result in the test with C33A, in the test with CAOV3, with CASKI, with Es-2, in the test on HeLa and in the test with Hek293T was “inactive” throughout. For the same compound, the Potency result with JEG-3, in the test on OV90, with PA-1, in the test on SKOV3, in the test with Tov-21-G and in the test with Tov112D was “inactive” in each case.

Take `COC(=O)CCSCc1ccc(-c2onc(C)c2NC(=O)OC(C)c2ccccc2Cl)cc1` (stereo not given): the Potency entry with C33A, in the test with CAOV3, in the test on CASKI, in the test with Es-2, in the test with HeLa and with Hek293T was “inactive” in each case. Besides, the Potency result in the test with JEG-3, in the test with OV90, with PA-1, in the test with SKOV3, with Tov-21-G and in the test with Tov112D was “inactive” throughout.

In the case of `C[C@@H]1O[C@@H](O[C@H]2[C@H](O[C@H]3[C@H](O[C@H]4CC[C@@]5(C)C(CC[C@]6(C)C5CC=C5[C@@H]7CC(C)(C)C[C@@H](O)[C@]7(C)CC[C@]56C)[C@@]4(C)CO)O[C@H](C(=O)O)[C@@H](O)[C@@H]3O)OC[C@H](O)[C@@H]2O)[C@H](O)[C@H](O)[C@H]1O` (stereo not given in full), the activity change, negative = cytotoxicity was -0.169% [at 11.6 µM] in the test with C33A; 0% [at 11.6 µM] in the test with CAOV3; -2.47% [at 11.6 µM] in the test with CASKI; 1.77% [at 11.6 µM] with Es-2; 0% [at 11.6 µM] in the test with HeLa; -7.13% [at 11.6 µM] in the test on Hek293T. For the same compound, the activity change, negative = cytotoxicity is -0.873% [at 11.6 µM] with JEG-3; -3.06% [at 11.6 µM] in the test on OV90; -1.53% [at 11.6 µM] in the test on PA-1; -7.2% [at 11.6 µM] with SKOV3; -1.97% [at 11.6 µM] with Tov-21-G; -12.3% [at 11.6 µM] in the test on Tov112D.

As for `OC[C@H]1O[C@@H](Oc2cc(O)c3c(c2)O[C@@H](c2ccc(O)cc2)[C@H](O)C3)[C@H](O)[C@@H](O)[C@@H]1O`, the Potency result in the test with C33A, in the test with CAOV3, in the test on CASKI, in the test on Es-2, with HeLa and in the test with Hek293T was “inactive” in each case. Besides, the Potency entry in the test on JEG-3, in the test with OV90, in the test on PA-1, in the test on SKOV3, with Tov-21-G and in the test on Tov112D was “inactive” throughout.

On to `CC(=O)OC1C[C@]2(C)C(O)CC(C)=C[C@H](OC(=O)c3ccc(O)cc3)C2[C@]1(O)C(C)C` (stereo not given in full), for which the Potency result in the test with C33A, in the test on CAOV3, in the test on CASKI, with Es-2, in the test on HeLa and in the test with Hek293T was “inactive” throughout. In addition, the Potency entry in the test with JEG-3, in the test on OV90, in the test on PA-1, in the test on SKOV3, in the test with Tov-21-G and in the test with Tov112D was “inactive” in each case.

`CC1=CC(=O)C2(OC3OC(C)C(O)C(OC(=O)/C=C/c4ccccc4)C3O)C=COC(OC3OC(CO)C(O)C(O)C3O)C12` (stereo not given): the Potency entry with C33A, in the test with CAOV3, with CASKI, in the test with Es-2, with HeLa and with Hek293T was “inactive” throughout. Besides, the Potency entry with JEG-3, in the test with OV90, in the test with PA-1, in the test on SKOV3, in the test on Tov-21-G and in the test with Tov112D was “inactive” each time.

For `CC1(C)C2CC=C(COC3OC(COC4OCC(O)(CO)C4O)C(O)C(O)C3O)C1C2` (stereo not given), the Potency entry with C33A, in the test on CAOV3, in the test on CASKI, in the test with Es-2, in the test with HeLa and with Hek293T was “inactive” throughout. Besides, the Potency result in the test with JEG-3, in the test with OV90, in the test on PA-1, in the test with SKOV3, in the test with Tov-21-G and with Tov112D was “inactive” throughout.

As for `COc1ccc(C2(O)CCC(N3CC[C@@H](NC(=O)CNC(=O)c4cccc(C(F)(F)F)c4)C3)CC2)cn1` (stereo not given in full), the Potency result in the test on C33A, in the test on CAOV3, with CASKI, with Es-2, with HeLa and in the test with Hek293T was “inactive” each time. In addition, the Potency result with JEG-3, with OV90, in the test on PA-1, in the test with SKOV3, in the test with Tov-21-G and in the test with Tov112D was “inactive” in each case.

Turning to `COc1ccc(C[C@H](N)C(=O)N[C@@H]2[C@H](O)[C@H](n3cnc4c(N(C)C)ncnc43)O[C@@H]2CO)cc1`, the Potency in the test on C33A was 3.16 µM (active); with CAOV3 it was 1.58 µM (active); in the test with CASKI it was 2.24 µM (active); in the test with Es-2, 2.51 µM (active); in the test on HeLa, 1.26 µM (active); in the test with Hek293T, 2.24 µM (active). The Potency in the test on JEG-3 is 3.55 µM (active); with OV90, 7.94 µM (active); in the test with PA-1, 1 µM (active); in the test with SKOV3 it was 2.82 µM (active); in the test on Tov-21-G, 4.47 µM (active); with Tov112D, 1.78 µM (active).

`OC1CCC(Nc2ncc3nc(Nc4c(F)cc(F)cc4F)n([C@H]4CCOC4)c3n2)CC1` (stereo not given in full): the Potency result with C33A, with CAOV3, in the test on CASKI, in the test with Es-2, in the test with HeLa and in the test with Hek293T was “inactive” in each case. Besides, the Potency entry in the test on JEG-3, in the test on OV90, in the test on PA-1, with SKOV3, with Tov-21-G and with Tov112D was “inactive” throughout.

With `Cc1ccc(F)cc1C(=O)Nc1ccc(C(=O)N2Cc3cccn3Cc3ccccc32)c(Cl)c1`, the Potency result in the test with C33A, with CAOV3, with CASKI, in the test with Es-2, in the test with HeLa and in the test on Hek293T was “inactive” each time. For the same compound, the Potency result in the test on JEG-3, with OV90, in the test on PA-1, in the test on SKOV3, in the test with Tov-21-G and in the test on Tov112D was “inactive” throughout.

As to `C=C[C@H]1[C@H](O[C@@H]2O[C@H](CO)[C@@H](O)[C@H](O)[C@H]2O)OC=C(C(=O)OC)[C@H]1CC(=O)O`, the Potency result in the test on C33A, in the test on CAOV3, with CASKI, in the test with Es-2, in the test with HeLa and in the test with Hek293T was “inactive” throughout. For the same compound, the Potency entry in the test with JEG-3, with OV90, in the test on PA-1, in the test with SKOV3, in the test on Tov-21-G and with Tov112D was “inactive” in each case.

As for `CC1=C(C(=O)O)/C(=C/CO[C@@H]2O[C@H](COC(=O)/C=C/c3ccc(O)cc3)[C@@H](O)[C@H](O)[C@H]2O)C(O)C1` (stereo not given in full), the Potency entry in the test with C33A, in the test with CAOV3, with CASKI, with Es-2, in the test with HeLa and in the test with Hek293T was “inactive” in each case. For the same compound, the Potency entry in the test with JEG-3, in the test with OV90, in the test with PA-1, in the test on SKOV3, in the test with Tov-21-G and with Tov112D was “inactive” in each case.

For the compound `CN1CCc2nc(C(=O)N[C@@H]3C[C@@H](C(=O)N(C)C)CC[C@@H]3NC(=O)C(=O)Nc3ccc(Cl)cn3)sc2C1`, the Potency entry in the test with C33A, in the test on CAOV3, with CASKI, with Es-2, in the test with HeLa and with Hek293T was “inactive” throughout. In addition, the Potency result in the test with JEG-3, in the test with OV90, in the test on PA-1, with SKOV3, in the test with Tov-21-G and in the test with Tov112D was “inactive” each time.

As to `COc1ccc(-c2ccc(-c3cn(C(=O)N4CCCCC4c4ccccc4)nn3)cc2)cc1` (stereo not given), the Potency entry in the test with C33A, in the test with CAOV3, with CASKI, in the test with Es-2, with HeLa and in the test with Hek293T was “inactive” each time. For the same compound, the Potency entry with JEG-3, in the test on OV90, in the test with PA-1, with SKOV3, in the test on Tov-21-G and with Tov112D was “inactive” in each case.
